Counter-ions that a name gives are not always drawn.
Assays:
Settings in all cases: incubation time: 27 h, anaerobic, 37 °C;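 for the amine columns active = adjusted P below 0.05 in both replicates with a change the same way and a mean fold change under 0.8 or over 1.25; inactive = the rest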
[1] = system: Clostridium sporogenes DSM 1664; test: growth (OD595) fold change vs plate DMSO controls (fold change (ratio)); higher = more growth
Outline: (§1)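 Shaken 96-well cultures in mGAM, grown anaerobically for 27 h at 37 °C, were read at 595 nm. OD came from blank-subtracted readings, corrected for background with 20 µM compound solutions in water and scaled by a calibration factor of 5. Growth is the fold change versus the plate's median DMSO control. Values average 2 biological replicates, and any fold change above 1.5 is NA.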

Escherichia coli IAI1 [2] = test: as above
Outline: as §1

[3] = system: Klebsiella aerogenes DSM 30053; test: as above
Outline: as §1

[4] = system: Ruminococcus gnavus DSM 108212; test: as above
Outline: as §1

[5] = system: Klebsiella aerogenes DSM 30053; test: fold change of Histamine concentration vs plate DMSO controls (fold change (ratio)); higher = more amine produced, active = hit call of the paper (significant change in both replicates, either direction)
Outline: (§2)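 Each value is the fold change relative to DMSO-only wells on the same plate. Four gut bacterial strains were grown anaerobically in mGAM at 37 °C for 27 h in 80 µL wells, starting at OD 0.1 before a 1:1 dilution, with compounds at 20 µM final (sweeteners 50 µM). Whole cultures were extracted with cold acetonitrile/methanol containing 0.1% formic acid, centrifuged, and amines were quantified by LC–triple-quadrupole MS (dynamic MRM) against external calibration curves with within-batch drift correction. Values are means of 2 biological replicates.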

[6] = system: Clostridium sporogenes DSM 1664; test: fold change of Tryptamine concentration vs plate DMSO controls (fold change (ratio)); higher = more amine produced, active = hit call of the paper (significant change in both replicates, either direction)
Outline: as §2

[7] = system: Ruminococcus gnavus DSM 108212; test: as above
Outline: as §2

Escherichia coli IAI1 [8] = test: fold change of Putrescine concentration vs plate DMSO controls (fold change (ratio)); higher = more amine produced, active = hit call of the paper (significant change in both replicates, either direction)
Outline: as §2

[9] = system: Klebsiella aerogenes DSM 30053; test: as above
Outline: as §2

Escherichia coli IAI1 [10] = test: fold change of Cadaverine concentration vs plate DMSO controls (fold change (ratio)); higher = more amine produced, active = hit call of the paper (significant change in both replicates, either direction)
Outline: as §2

[11] = system: Klebsiella aerogenes DSM 30053; test: as above
Outline: as §2

[12] = system: Ruminococcus gnavus DSM 108212; test: fold change of 2-Phenylethylamine concentration vs plate DMSO controls (fold change (ratio)); higher = more amine produced, active = hit call of the paper (significant change in both replicates, either direction)
Outline: as §2

Row | Structure (SMILES) | growth [1] | growth (Escherichia coli IAI1 [2]) | growth [3] | growth [4] | fold change of Histamine concentration [5] | fold change of Tryptamine concentration [6] | fold change of Tryptamine concentration [7] | fold change of Putrescine concentration (Escherichia coli IAI1 [8]) | fold change of Putrescine concentration [9] | fold change of Cadaverine concentration (Escherichia coli IAI1 [10]) | fold change of Cadaverine concentration [11] | fold change of 2-Phenylethylamine concentration [12]
1 | O=c1[nH]c(=O)n([C@H]2C[C@H](O)[C@@H](CO)O2)cc1/C=C/Br [Brivudine] (20 µM) | 1.08 | 1.06 | 1.02 | 1.06 | 0.978 (inactive) | 1.03 (inactive) | 1.04 (inactive) | 0.968 (inactive) | 1 (inactive) | 0.982 (inactive) | 1 (inactive) | 1.08 (inactive)
2 | O=c1oc2cc(O)ccc2s1 [Tioxolone] (20 µM) | 1.04 | 1.01 | 0.979 | 1.07 | 1.02 (inactive) | 1.05 (inactive) | 0.987 (inactive) | 1.02 (inactive) | 0.997 (inactive) | 0.989 (inactive) | 0.987 (inactive) | 0.959 (inactive)
3 | N=c1ccn2c(n1)O[C@H]1[C@H](O)[C@@H](CO)O[C@H]12 [Ancitabine hydrochloride] (20 µM) | 1.2 | 1.01 | 0.999 | 0.855 | 1.06 (inactive) | 0.98 (inactive) | 0.744 (active) | 1.02 (inactive) | 0.991 (inactive) | 1 (inactive) | 0.992 (inactive) | 0.794 (inactive)
4 | CCN(CC)CCNC(=O)COc1ccc(OC)cc1 [Mefexamide hydrochloride] (20 µM) | 0.963 | 1.01 | 1.08 | 1.05 | 0.874 (inactive) | 1.07 (inactive) | 1.01 (inactive) | 1.02 (inactive) | 0.961 (inactive) | 1.05 (inactive) | 1.02 (inactive) | 0.977 (inactive)
5 | CN1C(=O)OC(C)(C)C1=O [Trimethadione] (20 µM) | 1 | 1.03 | 1.01 | 1.27 | 0.977 (inactive) | 0.924 (inactive) | 0.948 (inactive) | 1.02 (inactive) | 0.987 (inactive) | 0.991 (inactive) | 0.999 (inactive) | 0.919 (inactive)
6 | CCCCC1C(=O)N(c2ccccc2)N(c2ccc(O)cc2)C1=O (configuration not stated) [Oxyphenbutazone] (20 µM) | 1.01 | 1 | 1.2 | 1.09 | 0.888 (inactive) | 1.3 (inactive) | 1.14 (inactive) | 1.21 (inactive) | 0.877 (inactive) | 0.973 (inactive) | 1.14 (inactive) | 1.23 (inactive)
7 | CC(=O)[C@H]1CC[C@H]2[C@@H]3C[C@H](C)C4=CC(=O)CC[C@]4(C)[C@H]3[C@@H](O)C[C@]12C [Medrysone] (20 µM) | 1.08 | 1.03 | 1.05 | 1.03 | 1.02 (inactive) | 1.03 (inactive) | 1.01 (inactive) | 0.978 (inactive) | 1 (inactive) | 1.02 (inactive) | 0.996 (inactive) | 1.01 (inactive)
8 | O=C(c1cc(O)c(O)c(O)c1)c1ccc(O)c(O)c1O [Exifone] (20 µM) | 1.09 | 1 | 0.934 | 0.904 | 1.06 (inactive) | 1.09 (inactive) | 1.03 (inactive) | 1.01 (inactive) | 0.998 (inactive) | 0.991 (inactive) | 1 (inactive) | 1.07 (inactive)
9 | c1ccc2c(c1)ccc1ccccc12 [Phenanthrene] (20 µM) | 0.976 | 0.992 | 0.975 | 0.96 | 1 (inactive) | 1.02 (inactive) | 1.07 (inactive) | 0.992 (inactive) | 0.817 (inactive) | 0.904 (inactive) | 1.12 (inactive) | 1.09 (inactive)
10 | Cn1cc(C(=O)[C@@H]2CCc3[nH]cnc3C2)c2ccccc21 [Ramosetron hydrochloride] (20 µM) | 0.928 | 0.966 | 1 | 0.964 | 0.964 (inactive) | 1.02 (inactive) | 1 (inactive) | 0.969 (inactive) | 1.01 (inactive) | 1.11 (inactive) | 0.997 (inactive) | 1.04 (inactive)
11 | CC(=O)Nc1c(I)c(C(=O)N[C@H]2C(O)O[C@H](CO)[C@@H](O)[C@@H]2O)c(I)c(N(C)C(C)=O)c1I (some centres not stated) [Metrizamide] (20 µM) | 1.03 | 1.22 | 1.04 | 0.799 | 0.994 (inactive) | 1.05 (inactive) | 1.06 (inactive) | 1.22 (inactive) | 0.994 (inactive) | 0.971 (inactive) | 1 (inactive) | 1.08 (inactive)

— the supplement of paper PMC12494721
